Compounds with a hit are over-represented: about 10% of the library has one in this group of screens.
CtBP-E1A blk – inhibitors of CtBP/E1A interaction. AlphaScreen GST-E1A/His-CtBP binding, 1536-well; stronger effect = lower value. activity change, % (test concentration not listed). 340,000 tested, 0.49% active. AID 651724; in the data active = activity change below about -65%; inconclusive = mostly about -30% to -63%; also: % is scaled to controls: 0 for no effect and ±100 for the full control effect
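AlphaScreen with 125 nM GST-E1A and 125 nM His-CtBP (5X stocks) in Tris pH 8.0, 300 mM NaCl, BSA, Tween 20, TCEP. Compounds preincubated 2 h at 37 deg C, then glutathione donor/nickel acceptor beads added for 1 h at 37 deg C in dark.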
JMJD2A Tudor – blocks the human JMJD2A Tudor domain. O75164. AlphaScreen JMJD2A-Tudor / H3K4me3 peptide binding. Potency, µM (doses to about 114 µM), for the others: top-dose activity change, negative = inhibition, hits mostly inhibitors. 390,000 tested, 4.4% active; also: potency is read from the fitted curve at half-maximal effect; % is scaled to controls: 0 for no effect and ±100 for the full control effect; nearly all actives have a fitted effect of over 50% in size
BAZ2B inh – BAZ2B (human) inhibition; 360,000 tested, 4.4% active; Potency, µM (titrated, usually from 114 µM), without a hit: top-dose activity change, negative = inhibition, actives largely listed as inhibitors; Q9UIF8; AID 504333; AlphaScreen BAZ2B-H3K14Ac peptide displacement; also: potency is read from the fitted curve at half-maximal effect; % is scaled to controls: 0 for no effect and ±100 for the full control effect; nearly all actives have a fitted effect of over 60% in size
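Compounds, titrated to a top concentration of 110 uM, were incubated 30 min at room temperature with preformed BAZ2B/acetyl-K14 H3 peptide complex (50 nM each). Proximity signal was measured by AlphaScreen after 20 min with beads.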
Six1-Eya2 inh – inhibitors of human Six1/Eya2 interaction. AlphaScreen GST-Six1/His-Eya2 binding, biochemical; stronger effect = lower value. Q15475+O00167. AID 651725. activity change, % (test concentration not listed). 360,000 tested, 0.56% active; in the data active = activity change below about -65%; inconclusive = mostly about -30% to -63%; also: % is scaled to controls: 0 for no effect and ±100 for the full control effect
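AlphaScreen luminescence read after one hour at 37 °C in darkness. Pin-transferred compounds met GST-Six1 and His-Eya2 protein (5X stock 250 nM/500 nM) plus glutathione donor and Ni-chelate acceptor beads (5X, 50 ug/mL).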
G9a inh – blocks human histone lysine methyltransferase G9a. 350,000 tested, 8.8% active. Potency, µM (series often up to 102 µM), inactives show at the top dose activity, negative = inhibition, usual class: inhibitors. G9a H3K9 monomethylation, AlphaScreen, 2 h. Q96KQ7. AID 504332; also: potency is read from the fitted curve at half-maximal effect; % is scaled to controls: 0 for no effect and ±100 for the full control effect; nearly all actives have a fitted effect of over 75% in size
Target sequence (Q96KQ7 913-1193 limits assumed): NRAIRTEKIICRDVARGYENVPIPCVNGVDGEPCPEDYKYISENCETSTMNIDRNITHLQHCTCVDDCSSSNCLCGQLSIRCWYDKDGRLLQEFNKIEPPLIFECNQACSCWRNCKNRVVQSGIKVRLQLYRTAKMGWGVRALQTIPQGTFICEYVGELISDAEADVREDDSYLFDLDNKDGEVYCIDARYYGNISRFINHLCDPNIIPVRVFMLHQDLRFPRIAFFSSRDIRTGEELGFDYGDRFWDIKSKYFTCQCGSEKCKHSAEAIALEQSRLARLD
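AlphaScreen read-out: biotin-H3K9 peptide (500 nM) methylation by 20 nM enzyme with 20 uM SAM, 2 h at room temperature after 15 min compound preincubation; anti-monomethyl H3K9 antibody plus donor/acceptor beads, 10 min dark.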
HP1b chromo inh – inhibitors of HP1-beta chromodomain binding to methylated histone tails; P83916; AlphaScreen HP1-beta / biotin-H3K9me3 peptide binding; Potency, µM (series often up to 114 µM), for the others: top-dose activity change, negative = inhibition, actives largely listed as inhibitors; 390,000 tested, 0.56% active; also: potency is read from the fitted curve at half-maximal effect; nearly all actives have a fitted effect of over 70% in size
Target sequence (P83916 whole entry, looked up): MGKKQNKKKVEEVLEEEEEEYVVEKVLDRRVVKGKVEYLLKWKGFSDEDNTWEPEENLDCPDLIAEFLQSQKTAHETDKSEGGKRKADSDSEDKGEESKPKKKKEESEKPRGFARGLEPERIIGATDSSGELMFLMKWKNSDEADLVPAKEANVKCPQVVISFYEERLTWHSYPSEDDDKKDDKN
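AlphaScreen: HP1-beta (50 nM) preformed 30 min with biotin-H3(1-18)K9me3 peptide (50 nM) in PBS pH 7.4, 0.01% Tween-20. Compound added for 30 min at RT, then streptavidin donor/nickel chelate acceptor beads (10 ug/mL) for 30 min.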
* hit, by the source's call; ? = inconclusive; · = no result shown; ! = a repeat was not active; [ ] = dose if it differs, or a comment. Unless noted, calls follow the shape of the dose curve; as a rule, active = well fitted inhibition curve with a large enough effect; inconclusive = small, poorly fitted or top-dose-only effect; inactive = no such curve, though single readings can be large or run the other way.

SMILES	CtBP-E1A blk	JMJD2A Tudor	BAZ2B inh	Six1-Eya2 inh	G9a inh	HP1b chromo inh
CN(C)CCN(C(=O)c1ccc2ccccc2c1)c1nc2c(F)cc(F)cc2s1	·	?	-23.4%[57.1 µM]	16.2	50.1µM*	-15.7%[57 µM]
Nc1ccc2c(c1)Cc1cc(N)c(Br)cc1-2	-17.9	50.1µM*	·	-25.6	·	?
Cc1cccc(C(=O)Oc2c(Sc3ccccc3)c(C)nn2C(C)(C)C)c1	·	53.6%	44.8%	·	76.2%[59 µM]	70.6%
COc1ccc2c(c1)CC/C(=C/c1ccco1)C2=O	-12.1	-33.6%	35.5µM*	-10.1	?	?
CCCN1CNc2c(c(=O)[nH]c(=S)n2CCc2c(Cl)cccc2Cl)C1	·	-16.3%	·	·	·	20.3%
N#Cc1c(-c2ccco2)c2c([nH]c1=S)CCCC2	-28.2	28.2µM*	0.8%	?	?	-21.9%
CSc1ccc(C(O)c2ncc(-c3ccc(F)cc3)[nH]2)cc1 (stereo unspecified)	-21.8	·	·	-16.5	·	·
COc1cccc(CNC(=O)CCc2c(C)nc3c(c2C)c(=O)n(C)c(=O)n3C)c1	·	-11.4%	?	·	-36.1%[59 µM]	17.1%
O=[N+]([O-])c1ccc(C=NN2CCOCC2)s1	-2.9	·	·	-27.6	·	·
CCCCn1nnnc1SCC(=O)Nc1ccc(N(C)C)cc1	-5.6	?	-37.9%	-6.8	44.7µM*	-15.9%
C[C@H]1c2cccc(O)c2C(O)=C2C(=O)[C@]3(O)C(O)=C(C(N)=O)C(=O)[C@@H](N(C)C)[C@@H]3[C@@H](O)[C@@H]21	-29.0	12.6µM*	8.91µM*	-20.9	2.67µM*!	19.1%
COc1cccc(NC(=O)Cn2nnc(C(=O)NCc3cccs3)c2N)c1	2.3	-0.7%	-23.7%	1.6	5.1%	44.3%
O=C(O)c1ccc(N=Cc2c(O)ccc3ccccc23)cc1	2.4	?	-4.9%	0.0	1.12µM*	14.7%
O=C(OCC#CCSc1nnc(-c2ccc(Cl)cc2)o1)c1ccc(F)cc1	·	17.7%	·	·	·	·
Cc1cc(S(=O)(=O)NCC(c2ccc(N(C)C)cc2)N2CCOCC2)ccc1F (stereo unspecified)	·	?	?	·	-21.2%[12.7 µM]	-6.0%
Cc1cccc(C(=O)NNC(=O)c2ccc(F)cc2)c1	8.0	7.0%	-5.9%	4.4	-5.9%[59 µM]	37.1%
CN(C)S(=O)(=O)c1ccc2c(c1)N(CC(=O)Nc1ccc(OC(F)(F)F)cc1)C(=O)CS2	·	-20.8%	-4.2%	·	5.2%[59 µM]	34.7%
COc1ccc(Nc2c3c(nc4ccc(NC(=O)/C=C/c5cc(OC)c(OC)c(OC)c5)cc24)CCCC3)cc1OC	·	?	10µM*	·	15.8µM*	-20.2%
CCC(Cc1ccccc1)NC(=O)CN1C(=O)COc2ccc(S(=O)(=O)N3CCCCCC3)cc21 (stereo unspecified)	·	-9.8%	-9.8%	·	-35.6%[59 µM]	27.4%
COc1ccc(C/C(C)=N/Nc2nc(C)cc(=O)[nH]2)cc1	2.9	-15.4%	-2.2%	0.1	39.8µM*	30.7%
COc1ccc2[nH]c(C)c(CCNC(=S)Nc3ccc(C)cc3)c2c1	·	50.1µM*	·	-22.6	?	-23.4%
COc1cc(/C=C2/C(=O)N(c3ccc(C(=O)O)cc3)N=C2C)cc(OC)c1O	1.7	-21.7%	?	-6.6	39.8µM*	?
CCOc1cccc(N2C(=O)CC(NCc3ccc(S(N)(=O)=O)cc3)C2=O)c1 (stereo unspecified)	-0.8	7.4%	-6.4%	-0.9	50.1µM*	52.6%
CCSc1ncc(Cl)c(C(=O)N(Cc2ccc(N(C)C)cc2)Cc2ccco2)n1	·	17.8µM*	10µM*	·	12.6µM*	?
Cn1c(=O)oc2cc(S(=O)(=O)NCc3ccccn3)ccc21	6.2	-13.4%	-38.8%	3.0	12.6µM*	13.3%
